Assay [1] can be described thus: Viability qHTS for spleen associated tyrosine kinase inhibitor (SYKi) naive MV4-11 cells (AID 1963823). Also: nearly all actives have a fitted effect of over 40% in size. Also: potency is read from the fitted curve at half-maximal effect. In short, it runs like this:
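Cells: MV4-11, SYK inhibitor naive, 500 per well. Treatment: library compounds, 72 hr, 37 C, 5% CO2. Read-out: CellTiter-Glo luminescence after 10 min RT.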
A general note: In qHTS, concentration-response curves come from the screen itself.

The nature of assay [2]: Quantitative highthroughput screen to assess conditional lethalithy of NOMO1 cells grown in RPMI1640 with dialyzed fetal bovine serum (RPMI+ds) (AID 1963877).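 Also: series mostly up to about 46 µM; 100% = DMSO control wells and 0% = empty wells; nearly all actives have a fitted effect of over 30% in size.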 In short, it runs like this:
(§1)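 Each medium arm—HPLM with 10% dialyzed FBS, or RPMI1640 with 5 mM glucose and 10% untreated or dialyzed FBS—was screened against an 11-point, 3-fold compound titration for 48 h at 37 °C, with CellTiter-Glo luminescence as endpoint.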

Assay [3] in a line: Quantitative highthroughput screen to assess conditional lethalithy of P12 Ichikawa cells grown in Human Plasma-Like Medium with dialyzed fetal bovine serum (HPLM+ds) (AID 1963879). Also: nearly all actives have a fitted effect of over 35% in size. Also: potency is read from the fitted curve at half-maximal effect. As to Viability: series mostly up to about 46 µM. The settings on record: Potency: viability. In short, it runs like this:
as §1

Assay [4] in a line: Quantitative highthroughput screen to assess conditional lethalithy of SEM cells grown in RPMI1640 with unreated serum (RPMI+s) (AID 1963883). Also: nearly all actives have a fitted effect of over 35% in size. Also: potency is read from the fitted curve at half-maximal effect.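 As to Viability: 100% = DMSO wells and 0% = empty wells without cells.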 In short, it runs like this: as §1
The nature of assay [5]: Quantitative highthroughput screen to assess conditional lethalithy of SEM cells grown in RPMI1640 with dialyzed fetal bovine serum (RPMI+ds) (AID 1963884). Also: nearly all actives have a fitted effect of over 35% in size. Also: potency is read from the fitted curve at half-maximal effect.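 As to Viability: series mostly up to about 46 µM; 100% = DMSO control wells and 0% = empty wells without cells.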 In a few lines:
as §1

Assay [6] in a line: Cellular viability qHTS for adrenocortical cancer (ACC) cell line SW-13 (AID 1963989). Also: nearly all actives have a fitted effect of over 65% in size. Also: potency is read from the fitted curve at half-maximal effect.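 As to activity (max response): cells grown in serum-free medium with ITS supplement; % is scaled to controls: 0 for no effect and ±100 for the full control effect.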 The settings on record: SW-13 ACC cells viability, CellTiter-Glo, 48 h; activity (max response): stronger effect = lower value. In a few lines: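 Compound titrations (up to 46 uM final, in DMSO) were applied to SW-13 cells for 48 h at 37C/5% CO2. Reading used CellTiter-Glo after 20 min at room temperature; fitted curves yielded IC50 and efficacy.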

Assay [7] in a line: Cellular viability qHTS for adrenocortical cancer (ACC) cell line NCI-H295R (AID 1963990). Also: nearly all actives have a fitted effect of over 60% in size. Also: potency is read from the fitted curve at half-maximal effect. In a few lines: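 Readout: CellTiter-Glo luminescence, 20 min RT. Exposure: 48 h, 37C/5% CO2. Cells: NCI-H295R, ITS-DMEM serum-free. Range: up to 46 uM. Analysis: 4PL fit, IC50 plus efficacy.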
The nature of assay [8]: Quantitative highthroughput screen to assess conditional lethalithy of NOMO1 cells grown in RPMI1640 with untreated serum (RPMI+s) (AID 1963876).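 Also: 100% = DMSO wells and 0% = empty wells without cells; nearly all actives have a fitted effect of over 35% in size.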 In a few lines:
as §1

A short description of assay [9]: Quantitative highthroughput screen to assess conditional lethalithy of NOMO1 cells grown in Human Plasma-Like Medium with dialyzed fetal bovine serum (HPLM+ds) (AID 1963878). In short, it runs like this:
as §1

A short description of assay [10]: Quantitative highthroughput screen to assess conditional lethalithy of P12 Ichikawa cells grown in RPMI1640 with dialyzed fetal bovine serum (RPMI+ds) (AID 1963880). Particulars: Potency: P12-Ichikawa viability. In short, it runs like this: as §1
Assay [11] is described as follows: Quantitative highthroughput screen to assess conditional lethalithy of P12 Ichikawa cells grown in RPMI1640 with untreated serum (RPMI+s) (AID 1963881). The settings on record: Potency: viability. In short, it runs like this:
as §1

Assay [12] is described as follows: Quantitative highthroughput screen to assess conditional lethalithy of SEM cells grown in Human Plasma-Like Medium with dialyzed fetal bovine serum (HPLM+ds) (AID 1963882). In a few lines: as §1

Molecules are shown by their SMILES. Values joined by “and” are separate entries in the source; they are usually repeats but may differ in a detail not shown here. Equal entries are not always repeated. Records with an inconclusive call do not appear. Active and inactive are the calls of the source. Calls follow the shape of the dose curve; as a rule, active = well fitted curve in the direction sought with a large enough effect; inconclusive = small, poorly fitted or top-dose-only effect, or another doubt; inactive = no such curve, though single readings can be large; an effect the other way counts as inactive or inconclusive.

In the case of `O=C(O)CCC=CCC[C@@H]1[C@H](N2CCCCC2)[C@@H](O)C[C@@H]1OCc1ccc(-c2ccccc2)cc1`, the Potency result in [1], in assay [2], in [3], in assay [4], in [5] and in assay [7] was “inactive” each time. For the same molecule, the activity (max response) in [6] was -17.1% (inactive).

As for `O=c1c(O)c(-c2ccc(O)c(O)c2)oc2cc(O)ccc12`, the Potency is 13.2 µM (active) in assay [1] and 23.5 µM (active) in assay [5]. Also, the Potency result in [8], in [9] and in [7] was “inactive” in each case. Besides, the activity (max response) in [6] is 0.454% (inactive).

As to `COc1cc2c(Nc3ccc(NC(=O)c4ccccc4)cc3)ncnc2cc1OCCCN1CCOCC1`, the Potency in assay [1] is 1.16 µM (active) and 1.86 µM (active); in [3], 3.72 µM (active); in [4] it was 3.72 µM (active); in assay [5], 2.96 µM (active); in [7] it was 15.8 µM (active). In addition, the Potency entry in assay [9] was “inactive”. For the same molecule, the activity (max response) in assay [6] was -24.4% (inactive).

Turning to `CN(C)c1ccc(C2Nc3ccc4ccccc4c3C3=C2C(=O)CC(C)(C)C3)cc1Br` (centres undefined), the Potency entry in [1], in assay [8], in [9], in assay [3], in [10] and in assay [11] was “inactive” throughout. Besides, the Potency entry in assay [12], in assay [4], in [5] and in assay [7] was “inactive” in each case. Besides, in [6], the activity (max response) is -5.19% (inactive).

In the case of `C=C1CCC[C@]2(C)C=C3OC(=O)C(C)=C3C[C@@H]12`, the Potency result in assay [1] was “inactive”. For the same molecule, the activity (max response) in [6] was -6.22% (inactive).

As for `CC(C)(C)C(=O)N1N=CC[C@H]1c1ccccc1`, in assay [1], the Potency was 2.35 µM (active). In addition, the activity (max response) in assay [6] is 3.19% (inactive).

Turning to `O=S(=O)(O)c1ccc2cc(N=Nc3cc(S(=O)(=O)O)c4cccnc4c3O)ccc2c1`, the Potency result in [1] is “inactive”. In [6], the activity (max response) is -15.7% (inactive).

Regarding `C#C[C@]1(O)CC[C@H]2[C@@H]3CCC4=CC(=O)CC[C@@H]4[C@H]3CC[C@@]21C`, the Potency entry in assay [1] is “inactive”. Besides, in assay [6], the activity (max response) was 2.7% (inactive).

Consider `COc1ccc2cc(OCC3(C(=O)O)CN(C(=O)c4ccc(F)cc4)C3)ccc2c1`, for which the Potency entry in assay [1] and in [7] was “inactive” throughout. The activity (max response) in assay [6] was -4.74% (inactive).

With `Oc1cccc2[nH]ccc12`, in assay [1], the Potency is 5.31 µM (active). Also, the activity (max response) in assay [6] is 11.5% (inactive). Further, the Potency result in assay [7] is “inactive”.

With `CN(C)CCCN1c2ccccc2Sc2ccc(Cl)cc21`, the Potency in assay [1] was 10.6 µM (active); in assay [6], 14.6 µM (active).

For `C1CCN2C[C@@H]3C[C@@H](CN4CCCC[C@@H]34)[C@H]2C1`, in assay [1], the Potency result is “inactive”. The activity (max response) in assay [6] is -0.968% (inactive).

As for `CCc1cc(/C(C)=N/OCc2ccc(C3CCCCC3)c(C(F)(F)F)c2)ccc1CN1CC(C(=O)O)C1`, the Potency in assay [1] is 18.6 µM (active). In addition, the activity (max response) in assay [6] was -17.6% (inactive).

Regarding `Nc1ccc(S(=O)(=O)Nc2ccccn2)cc1`, the Potency result in [1] and in assay [7] was “inactive” each time. For the same molecule, the activity (max response) in assay [6] is 6.67% (inactive).

`CCN(CCCOc1ccc2c(Nc3cc(CC(=O)Nc4cccc(F)c4)[nH]n3)ncnc2c1)CCOP(=O)(O)O`: in assay [1], the Potency is 23.1 nM (active) and 186 nM (active). For the same molecule, in assay [6], the activity (max response) was -30.5% (inactive).

In the case of `CCC1(c2cnc[nH]2)Cc2ccccc2C1`, the Potency entry in assay [1] and in [7] was “inactive” in each case. Besides, in assay [6], the activity (max response) was -4.6% (inactive).

In the case of `COc1cc(C)c(Cc2cnc(N)nc2N)cc1OC`, the Potency entry in [1] was “inactive”. Besides, in [6], the activity (max response) was -2.95% (inactive).

Take `CC(C)(C)c1[nH]cnc1/C=c1\[nH]c(=O)/c(=C/c2ccccc2)[nH]c1=O`: the figures for the Potency in assay [1] and in assay [6] were 0.0833 µM (active) and 0.0398 µM (active), respectively.

With `C[C@@H]1CN(CC(=O)Nc2ccc3c(c2)Cc2cccc(-c4cc(=O)cc(N5CCOCC5)o4)c2S3)C[C@H](C)O1`, the Potency was 8.33 µM (active) in assay [1] and 28.2 µM (active) in assay [6].

Consider `CCOC(=O)[C@H](CCc1ccccc1)N[C@@H](C)C(=O)N1Cc2cc(OC)c(OC)cc2C[C@H]1C(=O)O`, for which, in [1], the Potency entry is “inactive”. Moreover, the activity (max response) in assay [6] was 2.85% (inactive).

On to `NC(=O)c1ccc2[nH]ccc2c1`, for which the Potency result in assay [1] and in assay [7] was “inactive” in each case. Further, the Potency in [5] was 18.7 µM (active). For the same molecule, in [6], the activity (max response) is -8.13% (inactive).

As for `COC(=O)[C@@H]1CC2=CC(=O)CC[C@]2(C)[C@@]23O[C@@H]2C[C@@]2(C)[C@@H](CC[C@@]24CCC(=O)O4)[C@H]13`, the Potency entry in [1] and in assay [7] was “inactive” each time. In addition, the activity (max response) in assay [6] was -0.519% (inactive) and -3.74% (inactive).

On to `O=C(Cn1ccnc1[N+](=O)[O-])NCc1ccccc1`, for which the Potency entry in assay [1] is “inactive”. Also, in assay [6], the activity (max response) was -1.05% (inactive).

As to `Cn1ncc(NC(=O)c2nc(-c3c(F)cccc3F)sc2N)c1N1CC[C@@H](N)[C@H](F)CC1`, the Potency in assay [1] is 0.235 µM (active); in [6], 25.1 µM (active).

As to `CCc1c(-c2ccccc2C)nc2c(C#N)c[nH]n2c1=O`, the Potency result in assay [1] and in assay [7] was “inactive” throughout. Further, in [6], the activity (max response) is 6.89% (inactive) and 1.74% (inactive).

In the case of `Clc1ccc2c(c1)Nc1ccccc1S2`, the Potency entry in [1] was “inactive”. In [6], the activity (max response) was -11.9% (inactive).

Turning to `CC1(C)O[C@@H]2C[C@H]3[C@@H]4CCC5=CC(=O)C=C[C@]5(C)[C@H]4[C@@H](O)C[C@]3(C)[C@]2(C(=O)CO)O1`, the Potency result in [1] and in assay [7] was “inactive” each time. Besides, the activity (max response) in [6] was -6.19% (inactive).

As to `CCO[C@@H]1OC(=O)C[C@@H]1NC(=O)[C@@H]1CCCN1C(=O)[C@@H](NC(=O)c1ccc(N)c(Cl)c1)C(C)(C)C`, the Potency result in assay [1] and in [7] was “inactive” in each case. The activity (max response) in assay [6] was -11.3% (inactive).

Values taken from PubChem BioAssay (NCATS).
